Compound activity from PubChem BioAssay.
Pf growth 48h = P. falciparum growth inhibition at 48 hours (one generation) | P. falciparum luciferase growth in erythrocytes, 48 h | Potency, µM (series often up to 28.7 µM), usual class: inhibitors | 310,000 compounds, 5.9% hits | AID 504832
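Erythrocytes infected with P. falciparum carrying an integrated firefly luciferase reporter (2% hematocrit, 0.1% parasitemia final) were exposed to compounds in RPMI 1640 with 0.5% Albumax at 37 C, 5% CO2. Growth inhibition was scored as reduced luminescence.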
Pf growth 96h = P. falciparum growth inhibition at 96 hours; P. falciparum luciferase reporter growth, 96 h; Potency, µM (highest dose often 28.7 µM), actives largely listed as inhibitors; 320,000 compounds, 6.9% hits; AID 504834
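Luminescence readout: decreased luciferase signal marks inhibited growth of reporter-expressing P. falciparum in infected red cells (2% hematocrit, 0.05% parasitemia final), exposed to compound two generations (96 h, 37 C, 5% CO2).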
HCMV inh = human cytomegalovirus inhibition | 410,000 compounds, 4.5% hits | activity change, negative = inhibition, % at 57.5 µM | HFF cells, HCMV-luciferase reporter, 72 h; active compounds read low | AID 1259415; in the data active = activity change below about -60%; inconclusive = no clear call, values can overlap the other calls; inactive = above about -39%
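Compounds were evaluated in HFFs infected with an HCMV luciferase reporter virus (MOI 1 PFU/cell). Luciferase in lysates collected 72 h post infection served as the replication measure.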
HCV inhibitor = inhibitors of hepatitis C virus infection; 340,000 compounds, 3.4% hits; Huh7.5.1 HCVcc-Cre infection, luciferase reporter, 44 h; Potency, µM (series often up to 41.8 µM), actives largely listed as inhibitors
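Cells seeded at 1,000/well and cultured 4 h, then compounds added followed by HCVcc-Cre virus (~0.5 moi). After 44 h further culture, luciferase substrate was added, plates held 15 min at room temperature, and luminescence read for 15 sec.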
Each line names hits and unclear results; the compound was inactive in the other large screens. Rows were chosen to be rich in hits. Some 13% of all compounds tested hit in one or more screens of this group. Unless noted, calls follow the shape of the dose curve; as a rule, active = well fitted inhibition curve with a large enough effect; inconclusive = small, poorly fitted or top-dose-only effect, or another doubt; inactive = no such curve, though single readings can be large or run the other way.

CCCCN(C)CCNC(=O)c1c(C)oc2ncnc(N3CCOCC3)c12	none (no result: Pf growth 48h, Pf growth 96h, HCV inhibitor)
CCN1CCN(Cc2nc3ccc([N+](=O)[O-])cc3c(=O)n2-c2ccc(OC)cc2OC)CC1	none (no result: Pf growth 48h)
O=c1cc(CO)oc(C(Nc2ccccn2)c2ccccc2F)c1O (configuration not stated)	none (no result: Pf growth 48h, Pf growth 96h)
O=C(Nc1cc(=O)[nH]c2nc(-c3ccc(Cl)cc3)nn12)c1ccccc1	Pf growth 48h 0.59µM, Pf growth 96h 0.33µM (no result: HCMV inh)
CCOC(=O)[C@H]1[C@H]2COc3cc(OC)ccc3[C@@H]2N2C(=O)c3cc(F)ccc3NC(=O)[C@@]12C	Pf growth 48h 9.3µM, Pf growth 96h 10µM
Oc1ccc(Cl)cc1-c1cc(C(F)(F)C(F)F)nc(-c2ccccc2)n1	Pf growth 48h 1.3µM, HCV inhibitor inconclusive (no result: Pf growth 96h)
CCN(CC)S(=O)(=O)c1cccc(C(=O)NC(C(=O)NCCc2ccccn2)C(C)C)c1 (configuration not stated)	none (no result: Pf growth 48h, Pf growth 96h)
CCS(=O)c1ccccc1C(=O)OCC(=O)Nc1cccc(S(=O)(=O)N2CCCCC2)c1 (configuration not stated)	Pf growth 96h inconclusive, HCV inhibitor 10µM
CC(C)(C)c1ccc(S(=O)(=O)NC(=O)C2(C)CCN2C(=O)Cc2ccc(-c3ccccc3)cc2)cc1 (configuration not stated)	none (no result: Pf growth 48h, Pf growth 96h, HCV inhibitor)
COc1ccccc1CN1C[C@@H]2C[C@@H](C3=Cc4cccc(OC)c4OC3)N3CCC[C@@]23C1=O	Pf growth 48h 4.7µM, HCV inhibitor inconclusive
COc1cccc(-n2ccnc2SCC(=O)Nc2ccc(Cl)c(Cl)c2)c1	HCMV inh -61 (no result: Pf growth 48h, Pf growth 96h, HCV inhibitor)
CCCCNc1cccc2c1S(=O)(=O)N[C@H](CC(C)C)CO2	none (no result: Pf growth 48h, Pf growth 96h, HCV inhibitor)
Cc1cc(CNCc2cn(C)nc2-c2ccc(Oc3ccccc3)cc2)on1	Pf growth 48h inconclusive, Pf growth 96h 12µM, HCMV inh -68, HCV inhibitor inconclusive
CC(C)CCN1C(=O)c2ccccc2CC1(C)C(=O)NC1CCCCC1 (configuration not stated)	none (no result: Pf growth 48h, Pf growth 96h, HCV inhibitor)
O=C(Cn1c(-c2ccccc2)c[n+]2ccsc12)c1ccc(Br)cc1	Pf growth 48h inconclusive, Pf growth 96h inconclusive, HCMV inh -74.5
O=C(NC1CCN(Cc2ccccc2)CC1)c1cn(-c2ccccc2)nc1-c1cccnc1	Pf growth 48h 3.7µM, Pf growth 96h 2.3µM
COCCn1c(SCCCc2ccccc2)nc2c1c(=O)[nH]c(=O)n2C	Pf growth 48h inconclusive
Fc1ccc([C@@H]2Nc3ccccc3[C@@H]3C=CC[C@@H]32)cc1	none (no result: Pf growth 48h, Pf growth 96h, HCV inhibitor)
CC(Nc1ncnc2sccc12)c1ccccc1 (configuration not stated)	HCMV inh -85, HCV inhibitor 2µM
Cc1cc2c(C)nc(-c3ccccc3)nc2o1	HCV inhibitor 3.5µM
CCOc1ccc(NC(=S)/C(=C(\[O-])c2ccc(C)c([N+](=O)[O-])c2)[n+]2ccccc2)cc1	Pf growth 48h inconclusive (no result: Pf growth 96h, HCMV inh)
Cc1sc(-n2c(C)ccc2C)c(C#N)c1C	Pf growth 96h 10µM
COCCCNC(=O)C1CCC(CNS(=O)(=O)c2ccc(C)cc2)CC1 (configuration not stated)	Pf growth 48h 10µM (no result: HCMV inh, HCV inhibitor)
Cc1ccc(-c2nc(CS(=O)CC(=O)N3CCN(c4ccccc4)CC3)c(C)o2)cc1 (configuration not stated)	HCMV inh inconclusive, HCV inhibitor inconclusive
CC1(C)N=C(N)N=C(N)N1c1cc(Cl)ccc1Cl	none (no result: Pf growth 48h, Pf growth 96h, HCV inhibitor)
Cc1ccc(C(=O)Nc2c(-c3ccccc3)nc3ccccn23)cc1C	none (no result: Pf growth 48h, Pf growth 96h, HCV inhibitor)
COc1ccc(N(C(=O)COc2ccc(Br)cc2)S(=O)(=O)c2ccc(C)cc2)cc1	none (no result: Pf growth 48h, Pf growth 96h, HCV inhibitor)
C=CCOc1c(OC)cc(Cl)cc1C1NC(=O)NC(C)=C1C(C)=O (configuration not stated)	Pf growth 96h 3.3µM
O=C(CC(c1ccccc1)c1cc(Br)ccc1O)N1CCCCC1 (configuration not stated)	Pf growth 48h 13µM, Pf growth 96h inconclusive
CCC(=O)NC(c1cc(Cl)c2cccnc2c1O)C1CC1 (configuration not stated)	Pf growth 48h 3.7µM, Pf growth 96h 2.9µM, HCMV inh -95 (no result: HCV inhibitor)
CC(CN1CCC(n2nccc2NC(=O)CCCc2ccccc2)CC1)c1ccccc1 (configuration not stated)	Pf growth 48h 15µM, Pf growth 96h 12µM, HCV inhibitor inconclusive (no result: HCMV inh)
CCn1cc(C(=O)OCC(=O)Nc2cccc(Cl)c2C)c(=O)c2ccc(C)nc21	none (no result: Pf growth 48h, Pf growth 96h, HCV inhibitor)
Cc1cccc(N2CCN(C(=O)C3CCN(C(=O)c4cc5sccc5n4C)CC3)CC2)c1C	none (no result: Pf growth 48h, Pf growth 96h, HCV inhibitor)
COc1ccc(S(=O)(=O)CCC(=O)NCCc2ccc(S(N)(=O)=O)cc2)cc1	Pf growth 96h 9.3µM, HCMV inh inconclusive
Cc1ccc(C(=O)N/N=C/c2ccc([N+](=O)[O-])s2)cc1	Pf growth 48h inconclusive, HCV inhibitor 2.8µM
Cc1ccc(NC(=O)C(=O)NCC(c2ccc3c(c2)OCO3)N2CCN(C)CC2)c(C)c1 (configuration not stated)	none (no result: Pf growth 48h, Pf growth 96h, HCV inhibitor)
COc1cccc(C(=O)Nc2nc(-c3nnn(-c4cccc(Cl)c4C)c3C)ns2)c1	none (no result: Pf growth 48h, Pf growth 96h, HCV inhibitor)
O=C1N(Cc2cccnc2)C[C@@H]2C[C@@H](c3cccc(OC4CCCC4)c3)N3CCC[C@@]123	Pf growth 48h 8.3µM, HCMV inh inconclusive, HCV inhibitor 13µM
CCc1c(C)sc(NC(=O)c2cc(-c3ccc(OC)cc3)on2)c1C#N	none (no result: Pf growth 48h, Pf growth 96h, HCV inhibitor)
Cc1ccc(-c2csc(NC(=S)NC(=O)/C=C/c3ccco3)n2)cc1	HCV inhibitor 12.6µM
Cc1noc(C)c1C(=O)N1CCCC(N2CCN(c3cccc(C(F)(F)F)c3)CC2)C1 (configuration not stated)	Pf growth 48h inconclusive
Cc1cc(OC(C)C(=O)NCc2ccccn2)c2c(C)cc(=O)oc2c1 (configuration not stated)	Pf growth 48h 1.65µM, Pf growth 96h 3.7µM
COc1cc(OC)c(NC(=O)COCc2cc(-c3cccs3)on2)cc1Cl	none (no result: Pf growth 48h, Pf growth 96h, HCV inhibitor)
COC(=O)c1cn(C)c2ccc(S(=O)(=O)N3CCOCC3)cc2c1=O	none
CCc1ccc(S(=O)(=O)N(C(=O)Oc2ccccc2)c2ccc3oc(C)c(C(=O)OC)c3c2)cc1	HCMV inh -71 (no result: Pf growth 48h, Pf growth 96h, HCV inhibitor)
CCOC(=O)Cc1csc(SCC(=O)c2c(N)n(CC(C)C)c(=O)n(C)c2=O)n1	Pf growth 48h inconclusive, HCV inhibitor 7.9µM
CCOc1ccc(C(=O)C(CN2CCOCC2)c2ccccc2)cc1 (configuration not stated)	Pf growth 48h inconclusive, Pf growth 96h inconclusive, HCMV inh -99, HCV inhibitor inconclusive
Cc1ccc(CNC(=O)CSc2nc3ccsc3c(=O)n2-c2ccc(Br)cc2)cc1	none (no result: Pf growth 48h, Pf growth 96h, HCV inhibitor)
OC[C@@H]1CN(Cc2cccc3ccccc23)C[C@H](n2cnc3c(NCc4ccco4)ncnc32)O1	none (no result: Pf growth 48h, Pf growth 96h, HCV inhibitor)
Cc1ccnc(NC(c2ccccc2F)c2ccc3cccnc3c2O)c1 (configuration not stated)	HCMV inh -77 (no result: Pf growth 48h, Pf growth 96h, HCV inhibitor)
O=C1c2ccccc2C(=O)N1CCSc1nnc(-c2ccco2)n1Cc1ccccc1	none (no result: Pf growth 48h)
CN(C(=S)Oc1ccc(C(=O)Nc2ccccc2)cc1)c1ccccc1	Pf growth 48h inconclusive, HCMV inh -67, HCV inhibitor inconclusive
